Assay results from PubChem BioAssay (Tox21).
Records with an inconclusive call do not appear. Active and inactive are the calls of the source. Calls come from the whole dose curve; as a rule, active = well fitted cell-killing curve with a large enough effect in the repeat runs; inconclusive = weak or mixed curves; inactive = no such curve, though single readings can be large or run the other way.

assay: qHTS assay to identify small molecule antagonists of the androgen receptor (AR) signaling pathway - cell viability counter screen (AID 743033; note: nearly all actives have a fitted effect of over 45% in size); conditions: AR-bla HEK293 viability, CellTiter-Glo luminescence, 16 h; series mostly up to 58.5 µM
From the text: National Center for Advancing Translational Sciences [NCATS]
NIH Chemical Genomics Center [NCGC]
U.S. Environmental Protection Agency [EPA]
National Institutes of Environmental Health Sciences [NIEHS]
National Toxicology Program [NTP]
U.S. Food and Drug Administration [FDA]
Androgen receptor (AR), a nuclear hormone receptor, plays a critical role in AR-dependent prostate cancer and other androgen related diseases. Endocrine disrupting chemicals (EDCs) and their interactions with steroid hormone receptors like AR may cause disruption of normal endocrine function as well as interfere with metabolic homeostasis, reproduction, developmental and behavioral functions. To identify the compounds that inhibit AR signaling, GeneBLAzer AR-UAS-bla-GripTite cell line (Invitrogen, Carlsbad, CA, USA) containing a beta-lactamase reporter gene under control of an Upstream Activator Sequence (UAS) stably integrated into HEK293 cells was used to screen the Tox21 10K compound library. The cytotoxicity of the Tox21 compound library against the AR-bla cell line was tested in parallel by measuring the cell viability using CellTiter-Glo assay in the same wells.
Tox21 Assay Protocol Summary:
AR-bla cells were dispensed at 2,000 cells/5 uL of assay medium per well into black wall/clear-bottom 1536-well plates using a Multidrop Combi (ThermoFisher Scientific, Waltham, MA) dispenser. After the assay plates were incubated at a 37C and 5% CO2 for 4 hr, 23 nL of compounds dissolved in DMSO, positive controls or DMSO only was transferred to the assay plate by a Pintool station (Kalypsys, San Diego, CA), followed by addition of 1 uL of agonist (R1881) in culture medium using a Bioraptr Flying Reagent Dispenser (FRD) workstation (Beckman Coulter, Indianapolis, IN, USA). The plates were incubated at a 37C and 5% CO2 for 16 h. After 1 uL of LiveBLAzerTM B/G FRET substrate was added using a Bioraptr FRD, the plates were incubated at room temperature for 2 h and fluorescence intensity was measured by an Envision plate reader (PerkinElmer, Shelton, CT). For cell viability readout that measures cytotoxicity, 4 ul/well of CellTiter-Glo reagent was added into the assay plates using a Bioraptr FRD. After 30 min incubation at room temperature, the luminescence intensity in the plates was measured using a ViewLux (PerkinElmer) plate reader.

SMILES	outcome
O=S(=O)(O)c1cccc(S(=O)(=O)O)c1	inactive
CC1=CC(=O)[C@H]2C[C@@H]1C2(C)C	inactive
CC1=NS(=O)(=O)c2cc(Cl)ccc2N1	inactive
CCCCS(=O)(=O)N[C@@H](Cc1ccc(OCCCCC2CCNCC2)cc1)C(=O)O	inactive
O=C1NC(=O)C2CC=CCC12 (stereo not given)	inactive
CCOC(=O)COc1cc(-n2ncc(C(F)(F)F)c(C)c2=O)c(F)cc1Cl	inactive
CCOc1ccccc1OCC	inactive
CC(=O)N[C@H]1[C@H]([C@H](O)[C@H](O)CO)OC(C(=O)O)=C[C@@H]1N=C(N)N	inactive
CC[N+](CC)(CC(=O)Nc1c(C)cccc1C)Cc1ccccc1 (tested in a mixture with another compound)	inactive
O=C1CCCCCCCCCCCCCCO1	inactive
CCC1C(=O)OCC1Cc1cncn1C (stereo not given)	inactive
CC(C)C1CCC(O)CC1 (stereo not given)	inactive
O=S(=O)(O)c1cc(O)c(O)c(S(=O)(=O)O)c1	inactive
C[C@H]1C[C@H]2[C@@H]3CCC4=CC(=O)C=C[C@]4(C)[C@H]3C(=O)C[C@]2(C)[C@@]1(O)C(=O)CO	inactive
c1ccc(CCc2ccccc2)cc1	inactive
NCCCC[C@H](N[C@@H](CCc1ccccc1)C(=O)O)C(=O)N1CCC[C@H]1C(=O)O	inactive
O=C(O)CNC(=O)c1ccccc1	inactive
Cc1ncc([C@@H](CCCCCCc2ccc3c(n2)NCCC3)CC(=O)O)cn1	inactive
CCCc1ncc(C[n+]2ccccc2C)c(N)n1	inactive
C[N+]1(C)[C@@H]2CC(OC(=O)[C@H](CO)c3ccccc3)C[C@H]1[C@@H]1O[C@@H]12 (stereo not given in full)	inactive

SMILES	outcome
O=C(O)c1cc(C(=O)O)cc(C(=O)O)c1	inactive
CC(=O)N1C[C@H](O)C[C@H]1C(=O)O	inactive
O=S(=O)(O)c1cccc2ccccc12	inactive
O=C(c1ccccc1O)c1ccccc1O	inactive
NCCCC(N)(C(=O)O)C(F)F (stereo not given)	inactive
CCC(C)(CCCC(C)C)OC(C)=O (stereo not given)	inactive
[Ca+2]	inactive
CC(C)(C#N)Nc1nc(Cl)nc(NC2CC2)n1	inactive
NC(=O)N[C@@H](CCC(=O)O)C(=O)O	inactive
CCOC(=O)OC(C)OC1=C(C(=O)Nc2ccccn2)N(C)S(=O)(=O)c2ccccc21 (stereo not given)	inactive
CCCn1cc[n+](C)c1C	inactive
CC/C=C\CCOC(C)OCC (stereo not given)	inactive
CN(C)[C@@H]1C(=O)C(C(=O)NCN2CCCC2)=C(O)[C@@]2(O)C(=O)C3=C(O)c4c(O)cccc4[C@@](C)(O)C3C[C@@H]12 (stereo not given in full)	inactive
C=CCCC(=O)O	inactive
CC(C)[C@H]1CC[C@@H](C)CC1=O	inactive
C[N+]12CCC(CC1)C(OC(=O)C(O)(c1ccccc1)c1ccccc1)C2 (stereo not given)	inactive
CN(C)C(=O)Oc1ccc[n+](C)c1	inactive
CC[N+](CC)(CC)CCOc1cccc(OCC[N+](CC)(CC)CC)c1OCC[N+](CC)(CC)CC	inactive
CC1(C)OC[C@@H](COC(=O)CCc2ccc(OC[C@@H](O)CNCCNC(=O)N3CCOCC3)cc2)O1	inactive
COc1cc2c(cc1OC)-c1cc3ccc(OC)c(OC)c3c[n+]1CC2	inactive
